# FBPA Giardia inh: qHTS Assay for Inhibitors of Fructose-1,6-bisphosphate Aldolase from Giardia Lamblia; A8B2U2; AID 2451, 2010; Potency, µM (series often up to 59.6 µM), usual class: inhibitors; purified Giardia FBPA; actives 0.71% (n = 290,000); further: nearly all actives have a fitted effect of over 55% in size
# Target sequence (A8B2U2 whole entry, looked up): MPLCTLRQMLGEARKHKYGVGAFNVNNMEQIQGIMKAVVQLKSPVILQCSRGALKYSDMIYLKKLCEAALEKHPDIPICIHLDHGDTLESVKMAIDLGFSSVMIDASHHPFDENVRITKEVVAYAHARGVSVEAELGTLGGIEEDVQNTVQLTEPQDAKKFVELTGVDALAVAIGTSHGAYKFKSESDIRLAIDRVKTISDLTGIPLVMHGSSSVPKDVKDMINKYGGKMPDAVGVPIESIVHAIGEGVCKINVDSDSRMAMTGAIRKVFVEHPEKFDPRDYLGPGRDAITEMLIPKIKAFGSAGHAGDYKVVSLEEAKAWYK
#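 40 nM FBPA preincubated 10 min at RT with compound (up to 57.5 uM final), then substrate plus GAPDH/TPI/NAD/arsenate coupling and diaphorase/resazurin added. Fluorescence read after 20 min at RT, 525/598 nm.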
# RE007 growth inh: qHTS Assay for Inhibitors of the HIV-1 protein Vpr. S. pombe RE007 Vpr strain, BacTiter-Glo ATP luminescence, 24 h. AID 651644, 2012. Potency, µM (highest dose often 92.2 µM), most hits filed as inhibitors. actives 0.21% (n = 360,000); active means well fitted falling curve with a large enough effect; inconclusive means small, poorly fitted or top-dose-only effect; inactive means no such curve, though single readings can be large or run the other way; further: nearly all actives have a fitted effect of over 50% in size
#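 Fission yeast strain RE007, carrying one chromosomally integrated HIV-1 vpr copy, was seeded at OD 0.01 in PMG+AL medium with 23 nL pinned compound. After 24 h at 30 °C and 99% humidity, viability was read by BacTiter-Glo luminescence.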
# TbPYK inhibitor: qHTS of Trypanosoma Brucei Inhibitors; pyruvate kinase (Trypanosoma brucei), Q57TT1; TbPYK enzyme, Kinase-Glo Plus ATP luminescence, 45 min; Potency, µM (doses to about 76.8 µM), usual class: inhibitors; actives 0.12% (n = 410,000); AID 624173, 2012; further: nearly all actives have a fitted effect of over 50% in size
#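 ADP (130 uM final) triggers the TbPYK reaction after compound addition; incubation is 45 min at room temperature. Kinase-Glo Plus is then added and luminescence imaged. Normalized data are fitted to concentration-effect curves.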
# Shiga toxin inh: A qHTS for Small Molecule Inhibitors of Shiga Toxin; Vero cells, Shiga toxin protein synthesis inhibition reporter; actives 9.2% (n = 290,000); AID 2315, 2010; inhibition, % at 38.7 µM; in the data active means inhibition mostly above about 28%, no sharp cut-off; inactive means mostly below about 43%
# CHX counter: Cycloheximide Counterscreen for Small Molecule Inhibitors of Shiga Toxin; cell reporter, cycloheximide protein synthesis inhibition counterscreen; max response, %; actives 12% (n = 300,000); AID 2314, 2010; in the data active means max response mostly above about 13%, no sharp cut-off; inactive means mostly below about 14%; further: read at 38.3 µM for the half of the compounds with a filed dose
# LmPK inh: qHTS Assay for Inhibitors of Leishmania Mexicana Pyruvate Kinase (LmPK); Q27686; Potency, µM (highest dose often 57.5 µM), hits mostly inhibitors; actives 0.37% (n = 290,000); purified LmPK, Kinase-Glo ATP luminescence, 1 h
#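 ATP generated from ADP (0.1 mM) and PEP (0.5 mM) by 0.1 nM LmPK over 1 h at room temperature (pH 7.2 imidazole buffer) was detected by coupled luciferase luminescence. Values were normalized to uninhibited and no-enzyme wells.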
# Hits are given with their value; i = inactive; ? = inconclusive; nt = not tested or not shown; [ ] = dose if it differs, or a comment. This excerpt belongs to a sample that is enriched for hits. Unless noted, the call rests on the fitted dose curve; in most records, active means well fitted curve in the direction sought with a large enough effect; inconclusive means small, poorly fitted or top-dose-only effect, or another doubt; inactive means no such curve, though single readings can be large; an effect the other way counts as inactive or inconclusive.
SMILES,FBPA Giardia inh,RE007 growth inh,TbPYK inhibitor,Shiga toxin inh,CHX counter,LmPK inh
COCCn1c(C)cc(/C=C2/NC(=O)N(Cc3ccc(C)cc3)C2=O)c1C,i,i,i,i,i,i
CC(=O)c1c(C)[nH]c(C(=O)OCc2ccc(Br)cc2)c1C,i,i,i,69,45,i
O=C(/C=C/c1ccc(Cl)c(Cl)c1)n1cccn1,i,i,i,i,i,i
CCN1C(=O)/C(=C/N2CCc3ccccc32)SC1=S,i,i,i,68.9,15.8,i
COc1cccc(C2=CC(c3ccc(OC)c(OC)c3OC)n3nnnc3N2)c1 (stereo unspecified),?,i,i,91.6,34.7,i
Cc1cccc(NC(=O)CSc2nnc(-c3ccccc3C)o2)c1,i,i,i,69,37,i
Nn1c(SCC(=O)NC2CCCC2)nnc1C(F)(F)F,nt,i,i,nt,nt,nt
O=c1c(-c2ccco2)nc2ccccc2n1C(c1ccccc1)c1nc2ccccc2[nH]1 (stereo unspecified),nt,i,nt,nt,nt,nt
CN(C)c1ccc(C(CNC(=O)c2ccco2)N2CCCC2)cc1 (stereo unspecified),nt,i,i,48,i,i
CCCCC(=O)Nc1sc2c(c1C(N)=O)CCC2,i,i,i,45,32,i
CC1=NN(C(N)=S)C(=O)C1N=Nc1cccc(Cl)c1C (stereo unspecified),?,i,i,36.7,25.6,i
C/C(=C\C(=O)c1ccc(Br)cc1)Nc1ccc(Cl)cc1,i,i,i,36,i,i
CN1CCN(c2ccc3c(c2)S(=O)(=O)c2ccccc2C3=O)CC1,nt,i,i,nt,nt,nt
Cc1ccc(CCC(=O)Nc2ccc(C#N)cc2)o1,nt,i,i,i,i,i
Cc1ccc(NC(=O)CSc2nnc(-c3ccccc3C)o2)cc1C,i,i,i,i,i,i
O=C1NC(NS(=O)(=O)c2ccccc2)(C(F)(F)F)C(=O)N1c1cccc(Cl)c1 (stereo unspecified),nt,i,i,i,i,i
COCCNC(=O)c1nn(-c2ccc(C)cc2)c(=O)n(C)c1=O,nt,nt,i,nt,nt,nt
CCC(=O)N[C@@H]1C=C[C@@H](CC(=O)NCc2ccccc2F)O[C@@H]1CO,nt,i,nt,nt,nt,nt
Cc1cccc(NC(=S)N2CCN(c3cc(C)ccc3C)CC2)c1,i,i,i,i,i,i
Oc1ccc(N2CCN(C(=S)NCCc3ccccc3)CC2)cc1,i,i,?,i,24,i
Cc1ccc(C)c(OCc2cc(C(=O)N3C[C@@H](C)O[C@@H](C)C3)no2)c1,nt,i,i,87,48,i
CC(C)OC(=O)c1ccc(NC(=S)NC(=O)c2cncc(Br)c2)cc1,i,i,i,i,i,i
COc1cccc(C(=O)c2cn(CC(=O)NCCc3ccccc3)c3nc(C)ccc3c2=O)c1,nt,nt,i,nt,nt,nt
O=C(Nc1ccc2nc(-c3ccco3)c(-c3ccco3)nc2c1)N1CCN(c2ccccn2)CC1,?,i,?,i,i,i
CCc1ccc(-c2nnn(CCC(=O)OC)n2)cc1,i,i,i,i,19.4,i
SMILES,FBPA Giardia inh,RE007 growth inh,TbPYK inhibitor,Shiga toxin inh,CHX counter,LmPK inh
COc1ccc(Cl)cc1NC(=S)NC1CCCC1,i,i,i,i,i,i
O=C(Nc1ccc(-c2nc3ccccc3[nH]2)cc1)c1ccco1,i,i,i,109,43,?
COc1ccc(-c2cnnc(N/N=C/c3ccc(OC)c(OC)c3)n2)cc1,i,i,i,i,i,i
Cc1ccc(C)c(NC(=O)N2CCc3ccccc3C2)c1,nt,i,i,78,42,i
COc1ccc(-c2nnc(SCC(=O)Nc3cc(C)on3)o2)cc1,i,i,i,44,33,i
O=C(Nc1ccc(Cl)c(Cl)c1)c1ccco1,i,?,i,49.8,48.4,i
O=C(c1ccco1)N1N=C(c2ccccc2)CC1c1ccc2nccnc2c1 (stereo unspecified),i,i,i,i,16,i
COc1ccc(N2CCN(C(=O)CSc3nc4nc(C)cc(C)n4n3)CC2)cc1,nt,i,i,nt,nt,nt
CC(=O)N1c2ccc(S(=O)(=O)NCCC(=O)Nc3ccc(F)cc3)cc2CC1C (stereo unspecified),i,i,i,i,i,i
COc1ccc(C(=O)Cc2cc3ccccc3oc2=O)cc1,i,i,i,61,28,i
Cc1ccc(S(=O)(=O)NCC23C=CC(O2)C2C(=O)N(c4ccccc4)C(=O)C23)cc1 (stereo unspecified),i,8.9µM,i,i,i,i
CCN(CC)C(=O)c1csc(Nc2ccc(C)cc2)n1,i,i,i,49,20,i
NNc1nc2ccc(Cl)cc2s1,i,i,i,83.3,41.7,i
O=C(COC(=O)C12CC3CC(CC(O)(C3)C1)C2)Nc1ccc(Cl)c(S(=O)(=O)N2CCOCC2)c1,nt,i,i,nt,nt,nt
Fc1ccccc1N1CCN(c2cnc3ccccc3n2)CC1,i,?,i,81.5,55.7,i
CC(=O)Nc1cccc(-c2cn3cccnc3n2)c1,nt,nt,i,nt,nt,nt
O=C(O)CCc1ccc(-c2ccc(Cl)cc2)n1-c1cccc(C(F)(F)F)c1,nt,nt,i,nt,nt,nt
CNc1nc(-c2ccc3c(c2)CCN3C(=O)CC(C)(C)C)c(C)s1,i,i,i,i,i,i
S=C(NCc1ccco1)Nc1ccccc1Cl,i,i,i,i,20,i
Cc1nnc(Nc2ccc3c(c2)OCO3)c2ccccc12,i,i,i,114,i,i
CCc1ccc(C(=O)COC(=O)[C@@H](NC(N)=O)[C@@H](C)CC)cc1,i,i,i,77,22,i
CC(C)C(N)c1csc(NC(=O)Nc2ccc(OC(F)(F)F)cc2)n1 (stereo unspecified),nt,i,i,nt,nt,nt
Nc1ccc(NC(=O)c2ccccc2)c2c1C(=O)c1ccccc1C2=O,i,i,i,i,i,i
CC1S/C(=N/N=C/c2cccs2)NC1=O (stereo unspecified),i,i,i,20,16,i
COc1ccc(-c2nnc(-c3cc4c(ccc5ccccc54)oc3=O)o2)cc1,i,i,i,i,i,i
SMILES,FBPA Giardia inh,RE007 growth inh,TbPYK inhibitor,Shiga toxin inh,CHX counter,LmPK inh
O=C(CC[C@H]1O[C@@H](n2ccc(=O)[nH]c2=O)[C@H](O)[C@@H]1O)NC1CCN(Cc2ccccc2)C1 (stereo partly specified),nt,i,i,nt,nt,nt
O=C(Nc1cnccn1)Nc1ccccc1Cl,i,i,i,i,i,i
C/C(=N\NC(=O)C1COc2ccccc2O1)c1ccc(C)o1 (stereo unspecified),i,i,i,i,i,i
O=C(Nc1ccc(Br)cc1)C1Cc2ccccc2O/C1=N\O (stereo unspecified),i,i,i,111.4,55.1,i
COc1ccc(C2OCC3(COC(C)=O)C(C)C=C(C)C2C3C)cc1 (stereo unspecified),i,nt,nt,nt,nt,nt
COc1cc(/C=C/c2cc[n+](C)cc2)ccc1OCC(=O)Nc1ccccc1,nt,i,i,i,i,i
CCCn1nc(C(=O)NNC(=O)c2cccc(C)c2)c2ccccc2c1=O,nt,i,i,nt,nt,nt

# From PubChem
